# Source: PubChem BioAssay
# Active and inactive are the calls of the source.
# Key:
# [1] = system: PRMT1 (protein arginine N-methyltransferase 1); test: PRMT1 binders on small-molecule microarrays, primary screen, biochemical, small-molecule microarray, 635 nm fluorescence (AID 1088); conditions: small-molecule microarray binding, higher = more signal;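 note: binding of Prmt1 protein to compounds spotted on small-molecule microarray slides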
# [2] = yeast growth modulation, basal conditions, primary screen, YJM789 clinical isolate, OD600, 24 h (AID 1089);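 note: growth of clinical yeast isolate S. cerevisiae YJM 789 seeded 1000 cells per well; test concentration not given here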; conditions: S. cerevisiae YJM789 growth, higher = more signal, called active from +8 up or from −8 down
# [3] = fission yeast growth modulation, primary screen, strain 972, OD600, 24 h, no modulator (AID 1090);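 note: basal condition with compound alone and no growth modifier present; test concentration not given here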; conditions: S. pombe 972 growth, higher = more signal, called active from +8 up or from −8 down
# [4] = S. cerevisiae growth modulation with rapamycin, primary screen, strain BY4716, OD600, 96 h (AID 1091); conditions: higher = more signal, called active from +8 up or from −8 down; note: test concentration not given here
# [5] = target: Torsin-1A-interacting protein 2 (Homo sapiens) (UniProt Q8NFQ8); test: LULL1 binders on small-molecule microarray, primary screen, cell lysate, human LULL1 lysate, 635/667 nm fluorescence (AID 1092); conditions: hLULL1 lysate binding, 635 nm fluorescence, higher = more signal;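 note: probe is lysate of COS7 cells overexpressing human LULL1; score merges per-feature 667 nm fluorescence with signal-to-noise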
# Torsin-1A-interacting protein 2 (Homo sapiens), sequence (Q8NFQ8 whole entry, looked up): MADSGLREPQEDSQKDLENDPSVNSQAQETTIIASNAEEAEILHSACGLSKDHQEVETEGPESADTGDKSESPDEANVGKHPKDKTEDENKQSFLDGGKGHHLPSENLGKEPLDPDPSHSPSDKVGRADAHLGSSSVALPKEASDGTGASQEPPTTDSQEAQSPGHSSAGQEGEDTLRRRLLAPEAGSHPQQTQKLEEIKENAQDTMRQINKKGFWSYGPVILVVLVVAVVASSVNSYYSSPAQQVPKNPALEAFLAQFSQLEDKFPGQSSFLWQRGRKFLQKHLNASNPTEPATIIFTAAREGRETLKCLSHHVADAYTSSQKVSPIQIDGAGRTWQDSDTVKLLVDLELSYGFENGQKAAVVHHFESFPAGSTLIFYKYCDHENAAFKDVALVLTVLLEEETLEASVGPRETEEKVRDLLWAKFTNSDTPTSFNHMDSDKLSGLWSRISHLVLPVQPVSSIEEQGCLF
# [6] = E. coli growth modulation, two-sided OD650, primary screen, E. coli filamentation project, strain DRC41, 24 h (AID 1093); conditions: OD650, 24 h, higher = more signal, called active from +8 up or from −8 down;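 note: MC1000 strain lacking acrAB efflux and sulA so SOS filamentation is blocked; test concentration not given here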
# [7] = small-molecule microarray binders of probe aLefty2, primary screen, biochemical, biotinylated probe, 635/667 nm fluorescence (AID 1094); conditions: higher = more signal;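 note: score merges spot fluorescence near 667 nm with spot signal-to-noise ratio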
# [8] = system: Noggin (protein binding on small-molecule microarray); test: Noggin binders on small-molecule microarray, primary screen, biochemical, 635/667 nm fluorescence (AID 1095); conditions: 635 nm fluorescence, higher = more signal;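 note: score merges 667 nm feature fluorescence with signal to noise over triplicate slides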
# [9] = target: Neurogenic locus notch homolog protein 3 (Homo sapiens) (UniProt Q9UM47); test: NOTCH3 binders on small-molecule microarray, primary screen, biochemical, 635/667 nm fluorescence (AID 1096); conditions: NOTCH3 binding, 635 nm fluorescence, higher = more signal
# Neurogenic locus notch homolog protein 3 (Homo sapiens), sequence (Q9UM47 whole entry, looked up): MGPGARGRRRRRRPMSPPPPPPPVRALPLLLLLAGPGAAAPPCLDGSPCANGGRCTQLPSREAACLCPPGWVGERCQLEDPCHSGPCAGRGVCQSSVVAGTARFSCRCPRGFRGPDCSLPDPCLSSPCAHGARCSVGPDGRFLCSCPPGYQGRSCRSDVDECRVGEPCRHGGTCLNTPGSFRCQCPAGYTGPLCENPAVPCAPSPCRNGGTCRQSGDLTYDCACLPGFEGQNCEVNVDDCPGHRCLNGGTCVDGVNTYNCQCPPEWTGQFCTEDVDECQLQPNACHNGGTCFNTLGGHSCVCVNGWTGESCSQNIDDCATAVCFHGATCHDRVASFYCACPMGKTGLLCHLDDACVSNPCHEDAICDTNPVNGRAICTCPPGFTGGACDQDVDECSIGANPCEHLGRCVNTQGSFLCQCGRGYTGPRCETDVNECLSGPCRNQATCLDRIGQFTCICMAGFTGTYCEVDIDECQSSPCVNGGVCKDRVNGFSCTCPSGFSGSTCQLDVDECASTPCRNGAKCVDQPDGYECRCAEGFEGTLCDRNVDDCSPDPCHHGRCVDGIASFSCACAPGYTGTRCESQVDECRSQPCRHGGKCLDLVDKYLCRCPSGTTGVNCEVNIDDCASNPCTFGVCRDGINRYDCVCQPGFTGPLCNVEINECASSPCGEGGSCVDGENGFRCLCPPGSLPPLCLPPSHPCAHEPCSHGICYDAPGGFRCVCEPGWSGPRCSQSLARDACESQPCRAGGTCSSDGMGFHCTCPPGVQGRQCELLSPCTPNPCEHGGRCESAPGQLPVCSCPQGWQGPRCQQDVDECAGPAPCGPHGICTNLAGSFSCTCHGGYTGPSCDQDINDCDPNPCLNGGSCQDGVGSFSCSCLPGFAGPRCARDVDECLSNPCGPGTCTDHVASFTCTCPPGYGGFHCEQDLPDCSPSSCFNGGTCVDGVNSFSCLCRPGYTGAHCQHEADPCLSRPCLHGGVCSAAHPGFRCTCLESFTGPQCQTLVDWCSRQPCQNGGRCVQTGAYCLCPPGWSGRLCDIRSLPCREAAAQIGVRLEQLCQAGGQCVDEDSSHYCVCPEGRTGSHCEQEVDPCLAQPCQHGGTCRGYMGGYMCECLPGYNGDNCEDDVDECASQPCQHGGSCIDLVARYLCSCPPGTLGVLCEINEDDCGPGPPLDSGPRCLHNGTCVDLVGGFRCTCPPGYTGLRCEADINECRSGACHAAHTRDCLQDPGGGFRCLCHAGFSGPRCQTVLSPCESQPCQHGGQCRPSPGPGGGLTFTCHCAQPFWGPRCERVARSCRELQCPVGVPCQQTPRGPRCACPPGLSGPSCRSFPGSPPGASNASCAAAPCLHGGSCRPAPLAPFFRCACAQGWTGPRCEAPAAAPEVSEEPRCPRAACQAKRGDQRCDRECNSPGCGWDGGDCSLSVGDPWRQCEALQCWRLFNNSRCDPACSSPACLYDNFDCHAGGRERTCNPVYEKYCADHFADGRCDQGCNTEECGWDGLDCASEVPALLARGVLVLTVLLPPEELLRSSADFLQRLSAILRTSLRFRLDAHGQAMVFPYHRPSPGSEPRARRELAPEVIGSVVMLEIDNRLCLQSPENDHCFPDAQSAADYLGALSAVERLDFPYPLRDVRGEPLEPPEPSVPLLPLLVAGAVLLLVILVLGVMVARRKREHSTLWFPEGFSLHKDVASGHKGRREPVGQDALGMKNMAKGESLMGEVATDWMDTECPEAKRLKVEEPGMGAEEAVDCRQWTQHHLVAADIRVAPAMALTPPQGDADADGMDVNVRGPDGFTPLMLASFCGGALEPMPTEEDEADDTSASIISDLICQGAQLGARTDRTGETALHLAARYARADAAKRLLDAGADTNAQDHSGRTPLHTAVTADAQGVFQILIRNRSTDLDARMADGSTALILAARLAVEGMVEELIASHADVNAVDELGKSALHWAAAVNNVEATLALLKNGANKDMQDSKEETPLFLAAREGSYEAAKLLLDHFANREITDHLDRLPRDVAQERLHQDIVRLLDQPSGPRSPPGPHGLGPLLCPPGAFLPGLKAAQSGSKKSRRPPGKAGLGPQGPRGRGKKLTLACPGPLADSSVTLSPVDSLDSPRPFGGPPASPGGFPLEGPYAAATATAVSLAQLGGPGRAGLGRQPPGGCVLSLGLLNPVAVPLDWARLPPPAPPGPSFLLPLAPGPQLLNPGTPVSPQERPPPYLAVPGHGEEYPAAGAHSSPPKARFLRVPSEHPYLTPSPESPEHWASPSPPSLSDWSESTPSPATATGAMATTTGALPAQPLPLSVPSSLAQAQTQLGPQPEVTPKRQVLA
# [10] = small-molecule microarray binders of probe aEGFR, primary screen, biochemical, biotinylated probe, 635/667 nm fluorescence (AID 1097); conditions: higher = more signal;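 note: probe is a biotinylated anti-EGFR antibody binding compounds printed on slides; score combines fluorescence near 667 nm and signal to noise of each spot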
SMILES,composite z-score [1],z-score [2],z-score [3],z-score [4],composite z-score [5],z-score [6],composite z-score [7],composite z-score [8],composite z-score [9],composite z-score [10]
CC(C)CNC(=O)[C@@]1(C)c2ccccc2C(=O)N(Cc2ccccc2)[C@H]1c1ccc(CO)cc1,-0.579,-1.79 (inactive),-0.849 (inactive),-0.879 (inactive),3.04,-0.483 (inactive),0.0397,-1.79,-0.643,-0.285
C[N+](C)(C)CCCCCCNC(=O)[C@@H]1C[C@@H]2C(=O)NCC(=O)N2[C@@H]1c1cccc(OCCO)c1,1.55,-0.947 (inactive),0.0641 (inactive),-0.683 (inactive),2.23,1.3 (inactive),-0.207,1.49,1.1,-0.0531
COC(=O)[C@@]1(Cc2ccc(OC)cc2)[C@H]2c3cc(C(=O)N(C)C)n(CCF)c3C[C@H]2CN1C(=O)c1ccccc1,0.574,0.215 (inactive),1.25 (inactive),0.167 (inactive),3.24,-0.0418 (inactive),0.411,0.296,1.02,0.0986
COCCOC(=O)N1C(=O)[C@@]2(c3cc(C#CC4(O)CCCCCC4)ccc31)[C@H](C(=O)N1CCc3cc(OC)c(OC)cc3C1)[C@H]1C(=O)O[C@H](c3ccccc3)[C@H](c3ccccc3)N1[C@@H]2c1ccccc1OCCO,1.54,2.29 (inactive),1.05 (inactive),3.98 (inactive),1.39,1.36 (inactive),0.226,1.29,1.06,0.295
Cc1ccc(N2C(=O)c3ccccc3[C@](C)(C(=O)NC(C)C)[C@@H]2c2ccc(CO)cc2)nc1,0.595,-0.273 (inactive),-1.14 (inactive),-1.8 (inactive),3.07,1.19 (inactive),-0.0153,-2.13,-0.572,-0.36
CC(C)C(CO)N1C(=O)[C@@H]2[C@H]3C(=O)OCC=C[C@H]3OC23C=CCN(CCN2CCOCC2)C(=O)[C@@H]13 (stereo not given in full),0.598,1.21 (inactive),0.0729 (inactive),0.759 (inactive),1.13,-0.455 (inactive),-0.25,0.521,0.583,-0.244
C=CCC(OC(C)=O)[C@@H]1[C@@H](N(Cc2cc3ccccc3o2)C(=O)Cc2ccc(OC)cc2)c2cc(OCCCO)ccc2N1C(=O)c1ccc(-c2ccccc2)cc1 (stereo not given in full),-0.427,0.0801 (inactive),-0.709 (inactive),0.714 (inactive),0.238,1.53 (inactive),0.0689,-0.624,-1.09,-0.127
[N-]=[N+]=NCc1ccccc1[C@H]1OC(c2ccc(OCCCO)cc2)=N[C@@]1(Cc1ccccc1N=[N+]=[N-])C(=O)N1CCCCC1,1.53,0.401 (inactive),0.763 (inactive),2.23 (inactive),3.44,0.203 (inactive),0.352,0.667,1.12,0.23
C=C(CCCC)/C(=C/C[C@H](OC(=O)c1ccncc1)c1ccc(CO)o1)c1cc(C(=O)OC)ccc1OC,1.56,-0.0643 (inactive),-1.65 (inactive),-0.57 (inactive),2.12,0.171 (inactive),0.0123,1,1.13,-0.0056
N#Cc1ccc(NN2C(C(O)c3ccccc3)C=CC3C(=O)N(c4ccccc4)C(=O)C32)cc1 (stereo not given),-0.827,-0.541 (inactive),0.836 (inactive),1.77 (inactive),3.29,-0.676 (inactive),0.228,-0.229,0.552,-0.0531
CCCC[C@@H](O)C1=C(COc2ccccc2)Cn2c(=O)n(-c3ccccc3)c(=O)n2[C@H]1CO,0.0063,-2.31 (inactive),-1.82 (inactive),-1.17 (inactive),0.94,1.87 (inactive),-0.285,-0.376,-0.88,-0.229
C[N+](C)(C)CCCC[C@@H]1NC(=O)[C@H]2C[C@@H](C(=O)NCCCCCCN)[C@@H](c3cccc(OCCO)c3)N2C1=O,1.54,-0.0132 (inactive),-0.87 (inactive),-0.133 (inactive),3.06,0.27 (inactive),1.08,1.15,1.07,0.693
O=C1C[C@@](C(=O)NCc2ccccc2)(c2ccc([N+](=O)[O-])cc2)[C@@H](c2ccc(CO)cc2I)N1C1CCCCC1,1.55,1.2 (inactive),0.856 (inactive),3.33 (inactive),2.38,1.04 (inactive),0.569,0.924,1.12,0.695
